Results taken from the supplement of paper PMC6555819.

What was measured:
Assay in all cases: PBM binding z-score (relative to random genomic background probes); higher = stronger binding; sequences stand for … in GC…GCGATTGACAGCGTAGAATGAAGG
[1] = tested on: FXR:RXRa (NR concentration 270 nM, RXRa partner concentration 90 nM)
Summary of the method: (§1)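 Binding buffer was PBS pH 7.4 with 2% milk, 0.02% Triton X-100, 1 mM DTT, 0.2 mg/mL BSA and 0.4 mg/ml salmon testes DNA. In it, ligand-free nuclear receptor dimers were incubated 1 h on custom Agilent 4×180K protein-binding microarrays carrying double-stranded probes. Antibodies against each partner (one per run) detected binding, and z-scores were calculated against random background probes after regression normalization of scanned fluorescence.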

[2] = tested on: LXRa:RXRa (NR concentration 270 nM, RXRa partner concentration 90 nM)
Summary of the method: as §1

[3] = tested on: LXRa homodimer (NR concentration 270 nM)
Summary of the method: as §1

[4] = tested on: LXRb:RXRa (NR concentration 270 nM, RXRa partner concentration 90 nM)
Summary of the method: as §1

[5] = tested on: LXRb homodimer (NR concentration 270 nM)
Summary of the method: as §1

[6] = tested on: PPARa:RXRa (NR concentration 270 nM, RXRa partner concentration 90 nM)
Summary of the method: as §1

[7] = tested on: PPARg:RXRa (NR concentration 180 nM, RXRa partner concentration 90 nM)
Summary of the method: as §1

[8] = tested on: PPARg:RXRa 270nM:90nM, anti-RXR (NR concentration 270 nM, RXRa partner concentration 90 nM)
Summary of the method: as §1

[9] = tested on: PPARg:RXRa 30nM:10nM, anti-RXR (NR concentration 30 nM, RXRa partner concentration 10 nM)
Summary of the method: as §1

[10] = tested on: PPARg:RXRa 90nM:30nM, anti-RXR (NR concentration 90 nM, RXRa partner concentration 30 nM)
Summary of the method: as §1

[11] = tested on: PPARg:RXRa DBDmut IVT, anti-RXR (DBD mutation: RXRa K156A/R161A, NR concentration 270 nM, RXRa partner concentration 90 nM)
Summary of the method: as §1

[12] = tested on: PPARg:RXRa IVT, anti-PPARg (NR concentration 270 nM, RXRa partner concentration 90 nM)
Summary of the method: as §1

[13] = tested on: PPARg DBDmut:RXRa IVT, anti-PPARg (DBD mutation: PPARg1 K132A/R137A, NR concentration 270 nM, RXRa partner concentration 90 nM)
Summary of the method: as §1

[14] = tested on: PPARg DBDmut IVT, anti-PPARg (DBD mutation: PPARg1 K132A/R137A, NR concentration 270 nM)
Summary of the method: as §1

[15] = tested on: PPARg homodimer (NR concentration 180 nM)
Summary of the method: as §1

[16] = tested on: PXR:RXRa (NR concentration 270 nM, RXRa partner concentration 90 nM)
Summary of the method: as §1

[17] = tested on: PXR homodimer (NR concentration 270 nM)
Summary of the method: as §1

[18] = tested on: RARa:RXR (NR concentration 270 nM, RXRa partner concentration 90 nM)
Summary of the method: as §1

[19] = tested on: RARa homodimer (NR concentration 270 nM)
Summary of the method: as §1

[20] = tested on: RARb:RXRa (NR concentration 270 nM, RXRa partner concentration 90 nM)
Summary of the method: as §1

| Sequence | PBM binding z-score [1] | PBM binding z-score [2] | PBM binding z-score [3] | PBM binding z-score [4] | PBM binding z-score [5] | PBM binding z-score [6] | PBM binding z-score [7] | PBM binding z-score [8] | PBM binding z-score [9] | PBM binding z-score [10] | PBM binding z-score [11] | PBM binding z-score [12] | PBM binding z-score [13] | PBM binding z-score [14] | PBM binding z-score [15] | PBM binding z-score [16] | PBM binding z-score [17] | PBM binding z-score [18] | PBM binding z-score [19] | PBM binding z-score [20] |
| --- | --- | --- | --- | --- | --- | --- | --- | --- | --- | --- | --- | --- | --- | --- | --- | --- | --- | --- | --- | --- |
| AGTAGTTGGTCAGCTGAGGTCACACACAATTCGG | 4.48 | 3.37 | 2.92 | 3.55 | 0.79 | 3.63 | 1.63 | 2.33 | 0.674 | 1.56 | 1.18 | 2.65 | 0.554 | 0.308 | 3.34 | 5.41 | 2.54 | 4.6 | 1.53 | 3.63 |
| GCACACAGGTGAAACGCAGGTAACTCAGGGTGGC | 0.021 | 0.302 | -0.342 | -0.349 | -0.845 | 0.939 | 0.853 | 0.355 | -0.481 | -0.0562 | 1.25 | 1.35 | -0.286 | -0.23 | -0.0515 | -0.134 | -0.747 | 0.575 | -0.648 | 0.803 |
| TCTATTAGTTGAAGGGCAACCGTCGAGTCCGTTT | 0.742 | 0.933 | 0.368 | 0.792 | 0.191 | 0.493 | -0.355 | 2.08 | 3.65 | 2.84 | 2.35 | 0.992 | 0.699 | 1.21 | 0.883 | 0.735 | 0.911 | 0.24 | 1.09 | 1.63 |
| TATATTAGTTGAAGGGCAACCGACGAGTCCGTTT | 0.481 | 0.797 | 0.861 | 0.474 | 1.01 | 0.509 | 0.844 | 1.23 | 0.993 | 1.22 | 0.182 | 0.973 | 1.48 | 1.13 | 1.26 | 0.629 | 0.738 | 0.321 | 1.47 | 1.68 |
| GATACAGGGTCAGCTAGAGGCCATAGTATGGAAA | 4.67 | 3.04 | -0.128 | 2.94 | -0.352 | 4.53 | 4.05 | 3.34 | 0.897 | 2.51 | 0.981 | 2.33 | 0.47 | -0.0794 | 2.26 | 3.96 | 0.241 | 4.62 | 0.222 | 4.15 |
| GCTGCTAGGTCAACTGATGGTCAGCTTAAGCTCG | 4.41 | 3.13 | 0.215 | 2.09 | 0.173 | 3.5 | 2.44 | 2.97 | 0.312 | 2.07 | 5.04 | 4.2 | -0.326 | -0.587 | 2.5 | 1.85 | -0.712 | 3.1 | -0.0481 | 4.24 |
| AACACAGGGTCATCGTAGGCCAGAGTACGCACAG | 7.22 | 6.21 | 1.53 | 4.44 | 0.922 | 5.84 | 5.85 | 5.7 | 1.96 | 4.21 | 2.2 | 3.46 | 1.2 | 0.514 | 2.34 | 4.91 | 0.707 | 4.91 | 0.823 | 4.3 |
| TCAAGTAGGTTAGTCGGGGCATTCAGCCAACATA | 0.926 | 0.645 | 0.0892 | 1.03 | 0.134 | 1.68 | 1.07 | 2.48 | 3.63 | 3.14 | 4.81 | 4.14 | 0.386 | 1.15 | 1.35 | 0.801 | 0.708 | 0.739 | 0.814 | 0.917 |
| CGTCAAAGTTCAACTAAGCTAACGTAAAGCACGC | 6.6 | 6.23 | 4.14 | 4.26 | 2.57 | 5.08 | 4.95 | 5.46 | 1.83 | 4.48 | 0.667 | 1.69 | 1.11 | 1.29 | 3.28 | 4.69 | 4.44 | 3.82 | 2.34 | 5.31 |
